Laboratory results as given in PubChem BioAssay (NCI).
About 83,000 compounds went through this panel and 20% of them were active in at least one assay; those are over-represented in the sample as a whole.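 The test compound was applied at a single concentration to cells in 96-well plates for 48 hours, and percent growth was recorded.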 Values without a mark were called inactive. Active and inactive are the calls of the source. How the source made its calls: active means growth percent below 10; inactive means the rest.

Legend:
Test in all cases: NCI-60 one-dose screen, 48 h (100 = growth as untreated, 0 = no growth, -100 = all killed)
SR leukemia = details: 10 µM unless noted
RPMI-8226 leukemia = details: 10 µM unless noted
OVCAR-8 ovarian = details: 10 µM unless noted
OVCAR-5 ovarian = details: 10 µM unless noted
OVCAR-4 ovarian = details: 10 µM unless noted
SK-OV-3 ovarian = details: 10 µM unless noted
IGROV1 ovarian = details: 10 µM unless noted
OVCAR-3 ovarian = details: 10 µM unless noted
HS 578T breast = details: 10 µM
NCI/ADR-RES ovarian = details: 10 µM unless noted
T-47D breast = details: 10 µM unless noted
BT-549 breast = details: 10 µM unless noted
MDA-MB-435 melanoma = details: 10 µM unless noted
SW-620 colon = details: 10 µM unless noted
MCF7 breast = details: 10 µM unless noted
HCT-116 colon = details: 10 µM unless noted
HCC-2998 colon = details: 10 µM
KM12 colon = details: 10 µM unless noted

Row | Structure (SMILES) | growth (SR leukemia) | growth (RPMI-8226 leukemia) | growth (OVCAR-8 ovarian) | growth (OVCAR-5 ovarian) | growth (OVCAR-4 ovarian) | growth (SK-OV-3 ovarian) | growth (IGROV1 ovarian) | growth (OVCAR-3 ovarian) | growth (HS 578T breast) | growth (NCI/ADR-RES ovarian) | growth (T-47D breast) | growth (BT-549 breast) | growth (MDA-MB-435 melanoma) | growth (SW-620 colon) | growth (MCF7 breast) | growth (HCT-116 colon) | growth (HCC-2998 colon) | growth (KM12 colon)
1 | COC(=O)[C@]12CC[C@@H](C)[C@H](C)[C@@H]1C1=CC[C@@H]3[C@@]4(C)C[C@@H](OC(=O)/C=C/c5ccccc5)[C@H](O)[C@@](C)(CO)[C@@H]4[C@H](O)C[C@@]3(C)[C@]1(C)CC2 | -18.4% (active) | 9.79% (active) | 14.6% | -27.6% (active) | 23.3% | 41.9% | 31.2% | -37.1% (active) | -0.549% (active) | 7.34% (active) | 13.2% | 34.4% | 11.5% | -58.6% (active) | 14.3% | -56.4% (active) | -41.8% (active) | -2.35% (active)
2 | CCCCCCC1(/C=N/NC(N)=O)NC(=O)NC1=O (centres undefined) | 102% | 111% | 105% | 89% | 98% | 83.2% | 105% | 111% | 114% | 100% | 87.8% | 94.1% | 101% | 104% | 91.2% | 84.2% | 94.5% | 97%
3 | CCc1nc2cc(/C=C/C(=O)NO)c(F)cc2c(=O)n1CCc1ccccc1 | 8.11% (active) | 12% | 6.53% (active) | 25.4% | 11% | -4.18% (active) | 26.1% | 5.14% (active) | 54% | -11.3% (active) | -0.665% (active) | 15.7% | 18.2% | 18.4% | 12.3% | 5.15% (active) | 37.3% | 15.5%
4 | C[N+](C)(CCOC(c1ccccc1)c1ccccc1)CC(=O)OCc1ccccc1 | 115% | 111% | 106% | 103% | 93.5% | 106% | 106% | 103% | 108% | 105% | 120% | 94.8% | 97.9% | 108% | 97% | 105% | 106% | 99.9%
5 | COc1ccc(C2CC(=O)c3c(O)c(OC)c(OC)c(OC)c3O2)cc1O (centres undefined) | 22.7% | 34.3% | 26.8% | 81.1% | 47.9% | 40% | 48.2% | -5.96% (active) | 14.8% | 3.97% (active) | 65.9% | 64.6% | -46.9% (active) | 20.2% | 24.8% | 7.57% (active) | 12.7% | 12.5%
6 | N#Cc1c(-c2ccc(C(F)(F)F)cc2)c(F)c(NCCC2CCC(O)C2)n2c1nc1ccccc12 (centres undefined) | 9.1% (active) | 49.5% | 45.4% | 88.7% | 69.9% | 43.2% | 50.2% | 79.9% | 86.8% | 37.9% | 67.9% | 30.1% | 84.1% | 55.6% | 46.2% | 30.7% | 80.7% | 57.9%
7 | Cc1cc(N(CCNc2ccnc3cc(Cl)ccc23)Cc2ccc3c(c2)OCO3)nc(N2CCCC2)n1 | -46.7% (active) | -27.3% (active) | 7.4% (active) | 20.6% | -44.9% (active) | 40.9% | -14.4% (active) | -30.7% (active) | 6.29% (active) | 31.1% | -36.4% (active) | -7.74% (active) | -69.5% (active) | 8.91% (active) | 7.77% (active) | -68.8% (active) | -24.4% (active) | 44.9%
8 | C=CCCCOC1[C@H](OCc2ccccc2)C(OCc2ccccc2)C(OC)O[C@@H]1CNC(=O)c1cccc(I)c1 (some centres undefined) | 26.7% | 8.34% (active) | 51.8% | 69% | 22.6% | 45.5% | 43.2% | 50.1% | 79.7% | 25.9% | 33.4% | 57.5% | 44.7% | 32.6% | 20.4% | 19.8% | 86.7% | 38.5%
9 | CC(C)[C@@H]1CC[C@]2(CO2)[C@@H]2C(=O)OCC(C(=O)O)=C[C@H]21 | -4.75% (active) | -34.6% (active) | 4.64% (active) | 22% | 12.7% | 15.7% | 5.4% (active) | 5.83% (active) | -5.29% (active) | -12.1% (active) | 12.3% | -5.36% (active) | -6.19% (active) | 5.52% (active) | 45.3% | 3.63% (active) | 4.07% (active) | 2.53% (active)
10 | Cc1nn(-c2nc3ccccc3[nH]2)c2c1C(c1ccc(OCc3ccc(F)cc3)cc1)CC(=O)N2 (centres undefined) | 67.5% | 76.3% | 54% | 98.5% | 98.4% | 49.1% | 54.6% | 51% | 39% | 65.9% | 71.3% | 58.4% | 44.7% | 80.2% | 81.4% | 73.4% | 99.3% | 41.5%
11 | COc1ccc(C(=O)N2c3ccccc3Sc3ccccc32)c(F)c1 | 23% | 18.6% | 32.3% | 62.1% | 49.2% | 38.3% | 54.8% | -7.19% (active) | 15.9% | 1.71% (active) | 40.2% | 22.7% | -37.6% (active) | 15% | 24.2% | 20.1% | 30.3% | 22.7%
12 | COc1c(C(NC(=O)c2ccccc2)c2sccc2C)cc(Cl)c2cccnc12 (centres undefined) | 90% | 89.1% | 96.8% | 96.6% | 112% | 89.3% | 106% | 117% | 98.6% | 98.2% | 90.8% | 97.1% | 108% | 100% | 100% | 84.1% | 112% | 104%
13 | CC(C)C1CCC(C)C(C2(C#N)C(N)=NC(N)=C2C#N)C1=O (centres undefined) | 102% | 89% | 106% | 103% | 90.8% | 107% | 94.4% | 98% | 101% | 97.1% | 83.6% | 98.8% | 101% | 102% | 92.6% | 99.2% | 95.8% | 92.9%
14 | CCN1CCN(c2nc(C)cc(N(CCCNc3ccnc4cc(Cl)ccc34)Cc3ccc4c(c3)OCO4)n2)CC1 | -45.2% (active) | -41.9% (active) | -12.4% (active) | 51.6% | 2.74% (active) | 33.3% | 0.209% (active) | -28.3% (active) | -44.8% (active) | 30.2% | -60.9% (active) | -53.1% (active) | -86.8% (active) | -32.3% (active) | 7.69% (active) | -9.36% (active) | -40.3% (active) | 23.7%
15 | CNC(=O)c1cc(Oc2cccc3nc(Nc4ccc(Cl)c(F)c4)ccc23)ccn1 | 62.2% | 99.5% | 48.9% | 79.7% | 8.11% (active) | 41.4% | 79.3% | 52.2% | 37.5% | 49.5% | 51.3% | 63.8% | 86.4% | 82% | 76.2% | 45.4% | 82.5% | 84.4%
16 | N#Cc1c(-c2ccc(C(F)(F)F)cc2)cc(NCC2CCS(=O)(=O)CC2)n2c1nc1ccccc12 | 79.9% | 80.9% | 93.3% | 103% | 85.4% | 83.3% | 85.6% | 97.9% | 81.3% | 103% | 64.3% | 64.9% | 92.8% | 93.3% | 85.6% | 74.9% | 91.9% | 98.4%
17 | CCN(CCN(C)C)C(=O)CNCc1cc(C(N)=O)ccn1 | 93% | 96.1% | 89.9% | 101% | 109% | 96.4% | 109% | 119% | 108% | 104% | 104% | 102% | 110% | 109% | 96.1% | 94.4% | 94.2% | 101%
18 | N#Cc1cc2[nH]c3ccc(OC(F)(F)F)cc3c2oc1=O | 26.2% | 89.1% | 86.8% | 118% | 73.7% | 62.5% | 78.9% | 67.1% | 86.2% | 70.9% | 61.2% | 76.5% | 12.7% | 71.6% | 81.4% | 81.2% | 83.3% | 80.2%
